Bioassay records as filed in PubChem.
A selection: hits, their analogues and other compounds. The true share with any hit is near 2.4%.
D2 antagonist = D2 dopamine receptor (human) antagonism. 340,000 tested, 2% active. inhibition, % at 10 µM. HEK293 TREx D2 cells, calcium flux, dopamine EC80; in the data active means inhibition above about 30%; inactive means below that, where a call was filed; further: 0% is about no effect
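In this primary screen, negative modulation is detected by tracking calcium flux after an EC80 dopamine challenge in inducible HEK293 T-REx D2 cells preexposed to test compound for 180 s.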
B2AR arrestin = recruits beta-arrestin to the human beta2-adrenergic receptor | beta-arrestin recruitment to beta2AR, cell-based reporter | Potency, µM (series often up to 46.1 µM), without a hit: at the top dose activation, usual class: activators | 330,000 tested, 0.02% active | AID 492947; active means well fitted activation curve with a large enough effect;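 further: potency means the concentration at half of the fitted maximal effect; 0% = DMSO controls and full agonism = EC100 isoproterenol or metaproterenol; nearly all actives have a fitted effect of over 65% in size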
Target sequence (P07550 whole entry, looked up): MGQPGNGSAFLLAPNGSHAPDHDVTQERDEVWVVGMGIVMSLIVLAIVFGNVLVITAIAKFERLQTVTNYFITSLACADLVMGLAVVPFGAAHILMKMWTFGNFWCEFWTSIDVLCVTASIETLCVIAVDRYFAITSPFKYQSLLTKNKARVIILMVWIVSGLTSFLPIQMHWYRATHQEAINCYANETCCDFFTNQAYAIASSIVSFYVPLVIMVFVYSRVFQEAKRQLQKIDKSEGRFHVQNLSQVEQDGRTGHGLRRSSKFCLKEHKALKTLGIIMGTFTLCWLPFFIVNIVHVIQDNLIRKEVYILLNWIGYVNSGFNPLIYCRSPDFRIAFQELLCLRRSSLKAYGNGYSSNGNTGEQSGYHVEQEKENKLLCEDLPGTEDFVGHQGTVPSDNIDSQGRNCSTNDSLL
D2 PAM-1 = potentiates the human D2 dopamine receptor allosterically; P14416; DiscoveRx D2 beta-arrestin cells, luminescence, 90 min; 100% = 57 uM dopamine signal; 360,000 tested, 0.23% active; AID 624464; potentiation, % (concentration not given with the values); in the data active means potentiation above about 50%
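PathHunter beta-arrestin assay in DiscoveRx D2 cells. Compounds were added with an EC20 of dopamine (50 nM final) for 90 min at 37 deg C. Luminescence was read 1 h after detection reagent, with 57 uM dopamine as the EC100 control.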
D2 ag-1 = activates the human D2 dopamine receptor | HEK293 T-REx D2 cells, calcium flux agonist mode | activation, % at 2 µM | AID 485358 | 340,000 tested, 0.53% active;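 active means activation over 3 SD above normal in the single-dose calcium agonist read, cut at about 30% in these data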; further: 0% is about no effect
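HEK293 Trex D2 cells, tetracycline-induced, o/n 30 C 5% CO2; no-wash Ca dye, RT 30–90 min; 10-cycle baseline, 23 nl cpd added, kinetic Ca read 180 s; agonist hits = positive Ca response.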
D2 PAM-2 = positive allosteric modulators of human D2 dopamine receptor; 340,000 tested, 0.34% active; HEK293 T-REx D2, calcium flux, EC20 dopamine potentiation; potentiation, % at 10 µM;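 active means potentiation over 3 SD above the plate norm, cut at about 30% in these data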; further: 0% is about no effect
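Potentiation of an EC20 dopamine calcium response measured kinetically over 180 s, after a preceding 180 s compound-only read flagging agonists. Cells: inducible Hek293 Trex D2 line, 4000/well, cultured overnight at 30 C before dye loading.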
D2 ag-2 = agonists of human D2 dopamine receptor (beta-arrestin). DiscoveRx PathHunter D2 beta-arrestin, luminescence, 90 min; 100% = 57 uM dopamine signal. activation, % (no concentration beside the values). 360,000 tested, 0.084% active; in the data active means activation above about 40%
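Agonist mode: compounds alone added to overnight-plated D2 PathHunter cells for 90 min at 37 C, with 57 uM final dopamine (EC100) defining full response. Beta-arrestin recruitment detected by chemiluminescent reagent, read after 1 h at ambient temperature.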
The depositor's hits bear a star.

Results for Cc1ccc(OCCN2CCN(C(=O)CCC(=O)Nc3nnc(C(C)C)s3)CC2)cc1 ?
D2 antagonist: -5; B2AR arrestin: 0%; D2 PAM-1: -42; D2 ag-1: 0; D2 PAM-2: 8; D2 ag-2: 3

How did Cc1ccc(C(=O)OC2CCOC2=O)cc1NC(=O)c1ccco1 (stereo not drawn) do in these assays?
D2 antagonist: 35*; D2 PAM-1: 2; D2 ag-1: 1; D2 PAM-2: -10; D2 ag-2: -1

What do the screens show for `CCCCNC(=S)N/N=C/c1ccc(C#N)cc1`?
D2 antagonist: 39*; B2AR arrestin: 3%; D2 PAM-1: 9; D2 ag-1: -3; D2 PAM-2: 10; D2 ag-2: 3

What do the screens show for `CC(C)CNC(=S)NC1CC2CCC(C1)N2Cc1ccccc1` (stereo not drawn)?
D2 antagonist: 90*; B2AR arrestin: -1%; D2 PAM-1: -23; D2 ag-1: 1; D2 PAM-2: -16; D2 ag-2: -1

Results for CCOc1ccc(C(=O)Oc2ccc(NC(C)=O)cc2)cc1 ?
B2AR arrestin: -1%

Results for COc1ccc(-n2c(CN3CCN(c4ccccc4)CC3)nc3ccc([N+](=O)[O-])cc3c2=O)c(OC)c1 ?
D2 antagonist: 13; B2AR arrestin: 0%; D2 PAM-1: -13; D2 ag-1: 18; D2 PAM-2: 3; D2 ag-2: 7

Results for O=C(c1ccco1)N1CCN(Cc2nnc(-c3ccccc3F)o2)CC1 ?
D2 antagonist: -15; B2AR arrestin: 4%; D2 PAM-1: -2; D2 ag-1: -2; D2 PAM-2: 35*; D2 ag-2: 2

What do the screens show for `CCCN1CCC(NC(=O)Cc2ccccc2OC)CC1`?
D2 antagonist: -4; B2AR arrestin: 0%; D2 PAM-1: -3; D2 ag-1: 0; D2 PAM-2: -9; D2 ag-2: 4

Results for CCN(CC)S(=O)(=O)c1ccc(Cl)c(C(=O)NCC2CCCO2)c1 (stereo not drawn) ?
D2 antagonist: -2; B2AR arrestin: 0%; D2 PAM-1: -3; D2 ag-1: 1; D2 PAM-2: -3; D2 ag-2: 0

What do the screens show for `COc1cc(NC(=O)c2cc(OC)c(OC)c(OC)c2)cc(-n2cnnn2)c1`?
D2 antagonist: -5; B2AR arrestin: -1%; D2 PAM-1: -3; D2 ag-1: 0; D2 PAM-2: 11; D2 ag-2: 2

How did O=C(NC1CCCC1)c1cccc2c1C(=O)c1ccc(N3CCCCC3)cc1S2(=O)=O do in these assays?
D2 antagonist: 20; B2AR arrestin: 0%; D2 PAM-1: -4; D2 ag-1: 4; D2 PAM-2: 37*; D2 ag-2: -7

What do the screens show for `N/C(=N\OC(=O)c1ccc(Cl)cc1Cl)c1cccnc1`?
D2 antagonist: 10; B2AR arrestin: 0%; D2 PAM-1: 9; D2 ag-1: 1; D2 PAM-2: 6; D2 ag-2: 50*

What do the screens show for `CCOc1cc(C(=O)Nc2ccc([N+](=O)[O-])cn2)cc(OCC)c1OCC`?
D2 antagonist: 69*; B2AR arrestin: -1%; D2 PAM-1: -10; D2 ag-1: 0; D2 PAM-2: -31; D2 ag-2: -5

How did O=C(Nc1cccnc1)c1cc(-c2ccc(F)cc2)on1 do in these assays?
D2 antagonist: 14; B2AR arrestin: 0%; D2 PAM-1: -5; D2 ag-1: 0; D2 PAM-2: -14; D2 ag-2: -1

Results for CCOC(=O)c1sc(N2C(=O)C(O)=C(C(=O)c3ccc(C)o3)C2c2cccc([N+](=O)[O-])c2)nc1C (stereo not drawn) ?
D2 antagonist: 0; B2AR arrestin: 0%; D2 PAM-1: -3; D2 ag-1: 0; D2 PAM-2: -5; D2 ag-2: 1

Results for COC(=O)c1cc2occc2n1CC(=O)Nc1ccc(C)cc1Cl ?
D2 ag-1: 0; D2 PAM-2: 0

How did CC1=C(C#N)C(=O)NC(=O)/C1=C/c1ccc(-c2ccc(S(N)(=O)=O)cc2)o1 do in these assays?
D2 antagonist: 9; B2AR arrestin: 0%; D2 PAM-1: 29; D2 ag-1: 1; D2 PAM-2: 37*; D2 ag-2: 10

How did O=C(c1cnn2cccnc12)N1CCN(Cc2ccc3c(c2)OCO3)CC1 do in these assays?
D2 antagonist: -5; B2AR arrestin: 0%; D2 PAM-1: -5; D2 ag-1: 18; D2 PAM-2: -4; D2 ag-2: -2

What do the screens show for `Cc1c(Cl)c(C(=O)Nc2nc3ccccc3n2CCN2CCCCC2)nn1C`?
D2 antagonist: -15; B2AR arrestin: 0%; D2 ag-1: -1; D2 PAM-2: 35*

What do the screens show for `Cc1ccc(C(=O)N2CCOCC2)cc1S(=O)(=O)Nc1cccc(C)c1C`?
D2 antagonist: 42*; B2AR arrestin: -1%; D2 PAM-1: -2; D2 ag-1: 0; D2 PAM-2: -1; D2 ag-2: -2

Results for Fc1ccccc1/C=N/n1cc(-c2ccccc2)[nH]c1=S ?
D2 antagonist: 38*; B2AR arrestin: inconclusive; D2 PAM-1: -21; D2 ag-1: 0; D2 PAM-2: 5; D2 ag-2: -7

Results for CN(Cc1nccs1)C(=O)C1CCC(=O)N(CCc2ccc(Cl)cc2)C1 (stereo not drawn) ?
D2 antagonist: 33*; B2AR arrestin: 0%; D2 PAM-1: -6; D2 ag-1: 0; D2 PAM-2: -6; D2 ag-2: -1

How did CC1=CC(C)(C)Nc2ccc(OC(=O)CN3C(=O)c4ccccc4C3=O)cc21 do in these assays?
D2 antagonist: 1; B2AR arrestin: -1%; D2 PAM-1: 113*; D2 ag-1: -2; D2 PAM-2: 5; D2 ag-2: 15

What do the screens show for `O=C(NNC(=S)NC(=O)c1cccnc1)c1ccc(Cl)cc1`?
B2AR arrestin: 0%; D2 PAM-1: -10; D2 ag-2: -3

Results for CC(C)C(=O)NC(C)C(c1cccs1)N1CCN(c2ccccc2)CC1 (stereo not drawn) ?
D2 antagonist: -10; B2AR arrestin: 0%; D2 PAM-1: -13; D2 ag-1: 1; D2 PAM-2: 17; D2 ag-2: 1
